Assay results from PubChem BioAssay (NCATS).
Inconclusive results are not listed. Entries that show only a call come without a potency. Active and inactive are the calls of the source. Calls follow the shape of the dose curve; as a rule, active = well fitted curve in the direction sought with a large enough effect; inconclusive = small, poorly fitted or top-dose-only effect, or another doubt; inactive = no such curve, though single readings can be large; an effect the other way counts as inactive or inconclusive.

Key:
[1] = qHTS of pediatric cancer cell lines to identify multiple opportunities for drug repurposing: Confirmatory screen for LAN-5 cells (AID 1347113); also: nearly all actives have a fitted effect of over 65% in size; also: potency is read from the fitted curve at half-maximal effect
Procedure, shortened: (§1)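 Viability after 48 h compound treatment at 37C, 500-1,000 cells/well, read as ATP luminescence with CellTiter-Glo. Primary screens used 11-point (MIPE, 0.78 nM-46 µM) or 8-point (NPC, 0.59 nM-46 µM) final concentrations; follow-up screens used 11-point dilutions.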

[2] = qHTS of pediatric cancer cell lines to identify multiple opportunities for drug repurposing: Confirmatory screen for SJ-GBM2 cells (AID 1347116); also: nearly all actives have a fitted effect of over 60% in size
Procedure, shortened: (§2)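 Viability measured as metabolically active cells via CellTiter-Glo luminescence following 48 hours of compound exposure, 11-point dilutions in confirmatory testing. 500-1,000 cells/well plated 5 hours before dosing; controls were DMSO and 2.3 µM bortezomib.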

[3] = qHTS of pediatric cancer cell lines to identify multiple opportunities for drug repurposing: Confirmatory screen for BT-37 cells (AID 1347117); also: nearly all actives have a fitted effect of over 55% in size; also: potency is read from the fitted curve at half-maximal effect
Procedure, shortened: as §1

[4] = qHTS of pediatric cancer cell lines to identify multiple opportunities for drug repurposing: Confirmatory screen for TC32 cells (AID 1347118);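 also: cells exposed to compound for 48 h before the read; nearly all actives have a fitted effect of over 65% in size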
Procedure, shortened: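 qHTS, TC32, 48 h drug treatment, CellTiter-Glo luminescence as a proxy for metabolically active cells; primary top concentration 46 µM (MIPE 11-pt, NPC 8-pt); confirmatory 11-pt.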

[5] = qHTS of pediatric cancer cell lines to identify multiple opportunities for drug repurposing: Confirmatory screen for control Hh wild type fibroblast cells (AID 1347121); also: nearly all actives have a fitted effect of over 70% in size
Procedure, shortened: as §1

[6] = qHTS of pediatric cancer cell lines to identify multiple opportunities for drug repurposing: Confirmatory screen for U-2 OS cells (AID 1347122); also: nearly all actives have a fitted effect of over 65% in size; also: potency is read from the fitted curve at half-maximal effect
Procedure, shortened: as §1

[7] = qHTS of pediatric cancer cell lines to identify multiple opportunities for drug repurposing: Confirmatory screen for RD cells (AID 1347124);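 also: cells exposed to compound for 48 h before viability readout; nearly all actives have a fitted effect of over 65% in size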
Procedure, shortened: as §1

[8] = qHTS of pediatric cancer cell lines to identify multiple opportunities for drug repurposing: Confirmatory screen for Saos-2 cells (AID 1347127); also: nearly all actives have a fitted effect of over 60% in size
Procedure, shortened: as §1

[9] = qHTS of pediatric cancer cell lines to identify multiple opportunities for drug repurposing: Confirmatory screen for OHS-50 cells (AID 1347128);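 also: compound exposure lasted 48 h at 37 degrees C; nearly all actives have a fitted effect of over 55% in size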
Procedure, shortened: as §1

[10] = system: Zika virus NS2B-NS3 protease; assay: Primary screen GU AMC qHTS for Zika virus inhibitors (AID 1347154); also: nearly all actives have a fitted effect of over 70% in size
Procedure, shortened: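 Unlinked Zika NS2B hydrophilic domain–NS3 protease complex at 25 nM in 10 mM Tris-HCl pH 8.0, 0.01% Tween 20, with an AMC peptide substrate. Fluorescence change (340/450 nm) over 15 min at room temperature, normalized to controls, fitted to 4-parameter Hill.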

[11] = qHTS of pediatric cancer cell lines to identify multiple opportunities for drug repurposing: Confirmatory screen for DAOY cells (AID 1347114); also: nearly all actives have a fitted effect of over 65% in size; also: potency is read from the fitted curve at half-maximal effect
Procedure, shortened: as §2

[12] = qHTS of pediatric cancer cell lines to identify multiple opportunities for drug repurposing: Confirmatory screen for NB-EBc1 cells (AID 1347115);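 also: cells exposed to compound for 48 h before the viability read; nearly all actives have a fitted effect of over 45% in size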; also: potency is read from the fitted curve at half-maximal effect
Procedure, shortened: as §1

[13] = qHTS of pediatric cancer cell lines to identify multiple opportunities for drug repurposing: Confirmatory screen for Rh30 cells (AID 1347126); also: nearly all actives have a fitted effect of over 55% in size
Procedure, shortened: as §1

[14] = qHTS of pediatric cancer cell lines to identify multiple opportunities for drug repurposing: Confirmatory screen for SK-N-SH cells (AID 1347129);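 also: cells exposed to compound for 48 h before viability read; nearly all actives have a fitted effect of over 60% in size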
Procedure, shortened: as §1

[15] = qHTS of pediatric cancer cell lines to identify multiple opportunities for drug repurposing: Confirmatory screen for Rh41 cells (AID 1347123);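 also: 48 h compound exposure; nearly all actives have a fitted effect of over 60% in size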; also: potency is read from the fitted curve at half-maximal effect
Procedure, shortened: as §1

Compound	Potency [1]	Potency [2]	Potency [3]	Potency [4]	Potency [5]	Potency [6]	Potency [7]	Potency [8]	Potency [9]	Potency [10]	Potency [11]	Potency [12]	Potency [13]	Potency [14]	Potency [15]
CC[C@@H]1[C@@H](C)O[C@@](O)([C@@H](C)[C@H](O)[C@H](C)[C@H]2OC(=O)C=CC=C[C@@H](C)[C@@H]([C@@H](C)[C@@H](O)[C@H](C)[C@@]3(O)C[C@H](O[C@H]4C[C@H](O)[C@H](O)[C@H](C)O4)[C@H](CC)[C@@H](C)O3)OC(=O)C=CC=C[C@@H]2C)C[C@H]1O[C@H]1C[C@H](O)[C@H](O)[C@H](C)O1	inactive	inactive	inactive	inactive	inactive	inactive	inactive	inactive	inactive	inactive	–	–	–	–	–
O=C(O)CCCOc1ccc(Cl)cc1Cl	inactive	–	inactive	–	inactive	inactive	inactive	inactive	inactive	–	inactive	19.4 µM (active)	inactive	inactive	–
CC(C)N[C@@H]1CCn2c(=O)[nH]c3cccc(c32)[C@@H]1O	inactive	inactive	inactive	–	inactive	inactive	inactive	inactive	inactive	inactive	inactive	inactive	inactive	inactive	inactive
COc1ccc(C(=O)c2c(C)n(CCN3CCOCC3)c3cc(I)ccc23)cc1	–	–	–	–	inactive	16.5 µM (active)	–	–	–	inactive	18.5 µM (active)	–	–	inactive	9.27 µM (active)
C=CCON=C(C[C@H]1O[C@@H]2O[C@]3(C)CC[C@@H]4[C@H](C)CC[C@@H]([C@H]1C)[C@@]24OO3)[C@H]1O[C@@H]2O[C@]3(C)CC[C@H]4[C@H](C)CC[C@@H]([C@@H]1C)[C@@]24OO3	522 nM (active)	–	147 nM (active)	–	–	–	–	–	–	inactive	1.85 µM (active)	–	–	inactive	0.0522 µM (active)
